Experimental data as given in PubChem BioAssay (NCI).
About 83,000 compounds went through this panel and 20% of them were active in at least one assay; those are over-represented in the sample as a whole.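 Plates (96-well) were seeded with cells, treated with compound at one concentration, and incubated for 48 hours before percent growth was determined.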 A number with no mark means an inactive call. The source made the active and inactive calls.

Test system: M14 melanoma
Assay: NCI-60 one-dose screen, 48 h (100 = growth as untreated, 0 = no growth, -100 = all killed)
Details: 10 µM unless noted
Description: Growth inhibition of the M14 human tumor cell line is measured as a screen for anti-cancer activity. Cells are grown in 96 well plates and exposed to the test compound for 48 hours. Compounds are tested at a single concentration, which is 10^-5 M for most compounds. The reported endpoint is percent growth (GI% or GIPRCNT), where numbers from 0 - 100% represent growth inhibition, and numbers from -100% - 0 represent cell death. For example, a value of 40 represents 60% growth inhibition. A value of 0 means no net growth occurred over the course of the experiment. A value of -40 indicates 40% of cells at the beginning of the experiment died by the end of the experiment. A value of -100 means all cells are dead at the end of the experiment.
NCI-60 Human Tumor Cell Lines Screen was performed using the standard one-dose NCI protocol, which is described in more detail at https://dtp.cancer.gov/discovery_development/nci-60/default.htm.
Compounds with GIPRCNT values below 10 were considered active. Activity score was based on GIPRCNT using the following formula: […]
Score is 0 for GIPRCNT values of 100 or above, 50 for GIPRCNT values of 0, and 100 for GIPRCNT values of -100.

In order of falling growth:
1. Cn1nc(CC#N)c2c(=N)n(N)cnc21  110%
2. COc1cc(/C=C\C(=O)O)ccc1OCc1ccccc1  109%
3. N#Cc1cc(-c2nc3ccccc3s2)c(=O)n(NS(=O)(=O)c2ccccc2)c1N  107%
4. CCOC(=O)Nc1ccc(-c2ccc3c(c2)NC(=O)/C3=C\c2ccc[nH]2)cc1  103%
5. COc1cc(CC(=O)n2ncc3ccc(N)cc32)cc(OC)c1OC  102%
6. CC1=CCC(OC(=O)C(C)(O)CCC(O)(C(=O)OC2(C)C=CC(O)(C(C)C)CC2)C(C)C)(C(C)C)CC1 (stereo not given)  102%
7. Cc1cccc(-c2cn3ccnc3c(-c3ccc4ncn(Cc5ccccc5)c4c3)n2)c1  102%
8. N#Cc1c(-c2cccc([N+](=O)[O-])c2)nc(SCC(=O)c2ccc(Cl)cc2)[nH]c1=O  100%
9. Cc1nn(-c2ccccc2)c(Cl)c1/C=N\N=c1/sc2ccccc2n1C  99.8%
10. N/C(=N\C(N)=N\c1nc2ccccc2s1)c1cccc(Cl)c1  96.1%
11. COC(=O)C1=C(C(=O)ON)[C@@H]2C=C[C@@]1([C@@H](Cc1ccccc1)Nc1ccccc1)O2  95.3%
12. NC(=O)CSSCC(N)=O  93.2%
13. CC(C)N1C(=O)S/C(=C2/SC(=O)N(C(C)C)C2=O)C1=O  93%
14. CC1(C)NCCC[C@]2(C)[C@H]3CC(=O)[C@H]4[C@@H]5C[C@](C)(CO)CC[C@]5(C)CC[C@@]4(C)[C@]3(C)CC[C@@H]12  92.6%
15. CCNc1nc2ccc(Nc3ccnc4cc(Cl)ccc34)cc2[nH]1  91.9%
16. O=C1Nc2cc(-c3cccc([N+](=O)[O-])c3)ccc2/C1=C/c1ccc[nH]1  89.8%
17. OC(c1cccc(C(F)(F)F)c1)c1cnccc1NC1CCCCC1 (stereo not given)  87.9%
18. COc1ccc(-c2cnc3c(-c4cccc5cnccc45)cnn3c2)cc1  74.5%
19. O=C(Nc1ccc(F)cc1)Nc1ccc(NC(=O)c2cc(Cl)nc3ccccc23)cc1  74.3%
20. N=C1C(c2nc3ccccc3s2)=C(O)CN1c1cc(Cl)cc(Cl)c1  69%
21. CCc1ccc(-c2cn3ccnc3c(-c3ccc4ncn(Cc5ccccc5)c4c3)n2)cc1  63.6%
22. CC(=O)Oc1ccc(/C=N/NC(N)=S)nc1  58.2%
23. CCCCCCCCOc1ccc(/C=N/Nc2cc(C)nc3ccc(Br)cc23)cc1  53.6%
24. O=c1[nH]nc(-c2ccccc2)c2sc3ncc(-c4ccc(Br)cc4)n3c12  42.3%
25. N#C/C(=C\c1c(-c2ccccc2)[nH]c2ccccc12)C(=O)c1ccc(Cl)cc1  41%
26. CCN1C(=O)N(CC)C2Nn3c(s/c(=C\c4ccc(OC)cc4)c3=O)=NC21 (stereo not given)  39.8%
27. C=C1C(=O)O[C@H]2[C@H]1CC/C(CNC(=O)c1cccc3ccccc13)=C\CC[C@@]1(C)O[C@@H]21  38.2%
28. CCOC(=O)C1=C(CCl)NC(=O)NC1c1ccc2c(c1)OCO2 (stereo not given)  32.3%
29. COc1cc2oc(-c3cccc(C(=O)Nc4ccc(Br)cc4)c3)cc(=O)c2c(OC)c1OC  27%
30. COc1cc(-c2csc(NC(=O)c3cc(F)cc(C(F)(F)F)c3)n2)cc(OC)c1OC  23.6%
31. Oc1c(Cl)cc(Cl)c(Cl)c1CNCCNCc1c(O)c(Cl)cc(Cl)c1Cl  20.3%
32. N#CC1=C(N)Oc2c(ccc3ccccc23)C1c1ccccc1Cl (stereo not given)  12.5%

With `O=C1c2ccc3c4c(ccc(c24)C(=O)N1CCCNCc1ccccc1Cl)C(=O)N(CCCNCc1ccccc1Cl)C3=O` the growth was -56.5% (active).
With `Cc1ncc(C(=O)Nc2ccc(CN3CCN(C)CC3)c(C(F)(F)F)c2)cc1C#Cc1cnc(N)cc1C#N` the growth was -75.1% (active).
With `CCN(CC)c1ccc(/C=N/NC(=O)CSc2nc3ccccc3c(=O)n2Cc2ccc(S(N)(=O)=O)cc2)c(O)c1` the growth was 4.26% (active).
In the case of `O=C(CCN1CCCC1)Nc1ccc2c(Nc3ccc(Br)cc3)c3ccccc3nc2c1`, the growth is reported as -75% (active).
In the case of `COc1cc2nc(-c3ccc(Cl)cc3)cc(OCCCN3CCCC3)c2cc1OC`, the growth is reported as -29.7% (active).
With `COC(=O)N[C@H]1CCc2c(Cl)c(OC)c(OC)c(OC)c2-c2ccc(SC)c(=O)cc21` the growth was 0.0864% (active).
In the case of `O=C1c2ccc3c4c(ccc(c24)C(=O)N1CCCNCc1ccccc1F)C(=O)N(CCCNCc1ccccc1F)C3=O`, the growth is reported as -60.8% (active).
`O=C1CC(=O)OC(c2ccc([N+](=O)[O-])cc2)O1` was tested, and the growth was -64.4% (active).
